Test results: the supplement of paper PMC3334620
In all, about 33,000 sequences were measured (“E-score (-0.5 to 0.5)”: median about -0.016, highest 2% from about 0.32 on). This is one part of a sample in which the highest values are shown more often than they occur.

The sequences below were run against T1, Stp1 (UniProt B3LFK1) (assay: PBM E-score (8-mer binding enrichment) (E-score (-0.5 to 0.5)); higher = stronger / more preferred TF binding). Details: protein concentration: 200 nM; construct: GST-full length.
T1 sequence: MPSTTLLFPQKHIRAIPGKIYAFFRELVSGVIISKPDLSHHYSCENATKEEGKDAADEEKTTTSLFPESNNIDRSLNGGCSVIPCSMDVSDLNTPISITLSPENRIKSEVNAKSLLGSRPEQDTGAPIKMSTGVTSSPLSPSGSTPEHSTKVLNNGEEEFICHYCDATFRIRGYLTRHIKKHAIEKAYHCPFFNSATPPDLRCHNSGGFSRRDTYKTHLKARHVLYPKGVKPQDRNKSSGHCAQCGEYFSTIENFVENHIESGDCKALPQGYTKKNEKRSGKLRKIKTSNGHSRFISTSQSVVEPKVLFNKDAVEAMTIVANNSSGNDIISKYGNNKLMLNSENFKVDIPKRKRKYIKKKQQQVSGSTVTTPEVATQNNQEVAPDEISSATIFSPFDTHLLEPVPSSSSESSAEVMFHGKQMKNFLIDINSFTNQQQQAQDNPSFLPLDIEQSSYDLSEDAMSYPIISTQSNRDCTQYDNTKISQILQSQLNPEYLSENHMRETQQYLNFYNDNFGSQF
Procedure: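 Universal 'all 10-mer' protein binding microarrays (Agilent AMADID 015681) probed with GST-tagged S. cerevisiae TFs (full-length or DBD) made by in vitro transcription/translation (PURExpress), about 100-200 nM. Bound TF was detected with fluorescent anti-GST. Each ungapped 8-mer (which stands for itself and its reverse complement) is scored by the PBM enrichment score (E-score), a modified Wilcoxon-Mann-Whitney statistic from -0.5 to +0.5, computed with the Universal PBM Analysis Suite. Scale: above 0.35 generally sequence-specific binding.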

| Sequence | PBM E-score |
| --- | --- |
| GGGGCAAA | 0.0199 |
| TAAGGCGA | 0.315 |
| CCTCCAGA | 0.0135 |
| GCCGCCAC | 0.0605 |
| AAAACGGC | 0.403 |
| GCTATCCA | -0.0017 |
| GCGTGGGA | -0.0429 |
| CAGCCTTC | -0.091 |
| ACGCGGCC | 0.326 |
| TCTCGAGA | -0.01 |
| ACTCTCAG | 0.0178 |
| CAATGCCA | 0.0614 |
| CGCGAGGA | -0.0281 |
| CTCCTGCA | -0.244 |
| ACGACGCA | 0.0151 |
| GCTCAGCC | -0.123 |
| CAAGGCAG | 0.0951 |
| CGCAAAGC | 0.126 |
| GCTGCCCC | -0.0352 |
| GAATCTCC | -0.122 |
| TCAATGAA | 0.0662 |
| GCCTCTCC | 0.0401 |
| ATGCACTC | -0.0521 |
| GGTGGTTA | 0.00324 |
| CAGGGCAA | 0.0617 |

| Sequence | PBM E-score |
| --- | --- |
| AAGTCCCG | -0.145 |
| GGCCCGTA | -0.0728 |
| AAAAGGCA | 0.359 |
| GCGGCGGA | 0.358 |
| AGGCACAT | 0.276 |
| CCTCACCA | -0.0872 |
| CAGAGCCA | -0.148 |
| AATGTGCC | 0.323 |
| ATGTGCCA | 0.137 |
| GTATATTA | 0.159 |
| GGGCAATA | 0.0993 |
| CAGGGCGG | -0.116 |
| GGCTTGGA | -0.128 |
| ACTCACAC | -0.063 |
| CCCGTCTA | -0.0264 |
| GACCTTTA | -0.0597 |
| CGGCTCTC | 0.334 |
| AGTGGGTG | -0.0322 |
| CGCCGCTC | 0.434 |
| AACCGCCA | -0.153 |
| CACATCGG | -0.152 |
| ATCAGCAT | 0.0572 |
| CGACGCCA | 0.106 |
| CAGCCGCC | 0.0812 |
| CGCCTCAC | 0.395 |

| Sequence | PBM E-score |
| --- | --- |
| AAGCGGAG | -0.0617 |
| GAACGGGA | -0.0828 |
| AGGCTCTA | 0.15 |
| GGTGAGGA | 0.0236 |
| AGATAGAG | -0.0214 |
| CGCCCTGC | 0.346 |
| CATTGCCC | 0.0291 |
| AGCGAGGC | 0.197 |
| CCGAGGCG | 0.333 |
| GGAACTTA | -0.0446 |
| CGATGCCC | 0.0311 |
| CTAAACGA | 0.0761 |
| ACCGCACC | 0.0883 |
| CCAGGTGC | -0.187 |
| CAGCGCCA | 0.0346 |
| GCGCACGC | -0.0354 |
| TACGGCTA | 0.349 |
| GACGGCCA | -0.0395 |
| CGGCGTCC | 0.376 |
| CACGCATC | 0.0489 |
| GGATTGAA | -0.0161 |
| CCTACGGC | 0.39 |
| CAAACTAG | -0.107 |
| GACGCTCA | -0.136 |
| AACGCCCC | 0.213 |

| Sequence | PBM E-score |
| --- | --- |
| CGCGTTTA | -0.0505 |
| AAGAGGCG | 0.298 |
| CTGCGGTA | 0.0752 |
| ACCAAACA | 0.201 |
| GGCCTCAC | -0.00507 |
| CAGACGGC | 0.42 |
| GAGGCCGC | 0.095 |
| GTTCAAAC | 0.323 |
| ATTTGCCC | 0.109 |
| ATACGCCG | 0.381 |
| AACGGCAT | 0.451 |
| AGCGGCAT | 0.406 |
| CGGCGCTA | 0.453 |
| ACGTCAAC | 0.0286 |
| GAGCCATA | 0.0155 |
| GGCGGCCC | 0.0299 |
| TGGCACCA | 0.176 |
| GTTATAAA | 0.0721 |
| ACCGTTCC | 0.15 |
| ACTGTCCT | -0.097 |
| ATTGCCGC | 0.418 |
| ATAAACAT | 0.222 |
| GCGCCACA | 0.334 |
| GAAGTATA | 0.169 |
| CGATAAAC | 0.0166 |

| Sequence | PBM E-score |
| --- | --- |
| CGGCAGAC | 0.0714 |
| GGCATCCC | -0.0465 |
| CCGTTCTA | 0.237 |
| TGGCGCAA | 0.298 |
| CTGGAGGC | -0.0215 |
| CCAGTGCC | 0.179 |
| AGGCTTGC | -0.31 |
| GCTTCATA | 0.0285 |
| CATGCCGG | 0.186 |
| CGTGGCAG | 0.239 |
| ATCGCCGA | 0.212 |
| GGCTGAAA | 0.103 |
| CTTCCGTA | 0.163 |
| AGGGCTAT | -0.325 |
| GTGCTAAC | -0.0443 |
| AGAACGCT | -0.11 |
| ATTCCTAC | 0.0636 |
| GCCGCCCA | 0.111 |
| AGGCGCAT | 0.241 |
| CAGGTTGA | -0.216 |
| CGGAGCCG | 0.302 |
| GGCGCGGA | 0.337 |
| CCATCCAA | 0.0222 |
| ATGAGCTG | -0.175 |
| CGCAGTAA | 0.0664 |

| Sequence | PBM E-score |
| --- | --- |
| ACCCGAGA | -0.282 |
| GGCCGCGA | -0.0392 |
| CCCTCTTC | -0.308 |
| GCGCTCGA | 0.0767 |
| CTAGGTCC | -0.102 |
| AAGCGGAA | 0.0259 |
| GAGGTCAC | -0.123 |
| CATGCGGG | 0.0548 |
| CAAACGCC | 0.258 |
| CTGCGAAG | -0.175 |
| CGCGGCTA | 0.397 |
| ATACCGTA | 0.133 |
| GGATCTAC | -0.105 |
| AGGCGGGG | 0.023 |
| CCGCGGAG | 0.0416 |
| GGCACCGA | 0.356 |
| ACGCCTTA | 0.294 |
| GAAGGCGC | 0.333 |
| ACGCCTCG | 0.381 |
| ACGTATAA | 0.113 |
| CCGCCGCC | 0.194 |
| ACGAGGTA | -0.0774 |
| AAACGGCC | 0.368 |
| GCCGTTTA | 0.443 |
| CTCGCCAA | 0.0165 |

| Sequence | PBM E-score |
| --- | --- |
| AATCGCCT | 0.302 |
| ACGTGCCG | 0.39 |
| ATGAGAGG | -0.118 |
| CACTAGTG | 0.056 |
| CGCCTCTC | 0.0325 |
| GAAATGCC | 0.358 |
| AGCGGAAA | 0.0606 |
| GTGGCGTA | 0.0488 |
| CCTTGCAC | 0.127 |
| CGCCACAG | -0.0135 |
| CGATGCCG | 0.415 |
| AGTGAATG | 0.0894 |
| GTAGATGA | 0.0463 |
| AGGGTAAC | -0.165 |
| AAAGGCTG | -0.102 |
| CTGAGCGC | 0.0168 |
| CAAGCGGG | -0.168 |
| AGGCACGC | 0.209 |
| ACGCCGCG | 0.473 |
| GTTGAATA | 0.0719 |
| CACGGGGG | -0.208 |
| CGAGGCAA | 0.359 |
| AGCGCGGG | 0.098 |
